“And” between values parts separate entries of the source, which are not always exact repeats. Equal entries are not always repeated. Records with an inconclusive call do not appear. Entries that show only a call come without a potency. The source made the active and inactive calls. Unless noted, calls follow the shape of the dose curve; as a rule, active = well fitted curve in the direction sought with a large enough effect in the repeat runs; inconclusive = weak or mixed curves; inactive = no such curve, though single readings can be large; an effect the other way counts as inactive or inconclusive.
Tests used:
[1] = target: Aryl hydrocarbon receptor (Homo sapiens) (UniProt P35869); test: qHTS assay to identify small molecule that activate the aryl hydrocarbon receptor (AhR) signaling pathway (AID 743085); also: nearly all actives have a fitted effect of over 15% in size; also: potency is read from the fitted curve at half-maximal effect;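 as to activation: HG2L7.5c1 human HepG2 liver cells with stably integrated DRE-driven firefly reporter; series mostly up to about 70 µM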
Chain of Aryl hydrocarbon receptor (Homo sapiens) (P35869 whole entry, looked up): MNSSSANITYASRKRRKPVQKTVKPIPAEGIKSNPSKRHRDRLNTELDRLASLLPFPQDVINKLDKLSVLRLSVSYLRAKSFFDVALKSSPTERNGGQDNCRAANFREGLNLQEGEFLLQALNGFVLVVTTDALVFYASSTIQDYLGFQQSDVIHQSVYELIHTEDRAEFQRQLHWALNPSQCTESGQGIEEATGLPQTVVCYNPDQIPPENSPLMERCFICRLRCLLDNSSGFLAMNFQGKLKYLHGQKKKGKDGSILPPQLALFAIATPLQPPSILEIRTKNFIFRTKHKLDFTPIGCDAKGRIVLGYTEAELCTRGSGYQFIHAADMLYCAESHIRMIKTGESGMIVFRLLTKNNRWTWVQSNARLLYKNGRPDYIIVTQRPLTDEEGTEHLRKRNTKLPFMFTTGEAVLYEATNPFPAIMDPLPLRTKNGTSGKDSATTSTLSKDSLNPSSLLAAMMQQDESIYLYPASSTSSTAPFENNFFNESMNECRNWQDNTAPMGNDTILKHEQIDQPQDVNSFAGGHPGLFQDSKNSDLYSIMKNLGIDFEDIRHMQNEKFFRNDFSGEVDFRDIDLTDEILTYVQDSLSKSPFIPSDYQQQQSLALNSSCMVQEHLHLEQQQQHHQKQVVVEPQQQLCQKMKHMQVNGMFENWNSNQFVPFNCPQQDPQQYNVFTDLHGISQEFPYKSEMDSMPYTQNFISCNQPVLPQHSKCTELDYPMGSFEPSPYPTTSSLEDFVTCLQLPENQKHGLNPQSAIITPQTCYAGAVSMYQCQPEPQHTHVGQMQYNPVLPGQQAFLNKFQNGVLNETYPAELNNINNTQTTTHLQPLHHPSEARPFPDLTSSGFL
Outline: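 Luminescence read-out: ONE-Glo reagent, 30 min at room temperature, in HG2L7.5c1 HepG2 reporter cells treated 24 h at 37C. Viability was measured beforehand by CellTiter-Fluor fluorescence after 30 min at 37C.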

[2] = qHTS assay to identify small molecule that activate the aryl hydrocarbon receptor (AhR) signaling pathway - cell viability counter screen (AID 743086); also: nearly all actives have a fitted effect of over 45% in size; also: potency is read from the fitted curve at half-maximal effect
Outline: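 HepG2-AhR-luc (HG2L7.5c1) cells, 4000/well, were preincubated 5 h at 37C, exposed to compound in qHTS format for 24 hr at 37C, then given CellTiter-Fluor for 30 min; viability was read as fluorescence in the reporter wells.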

[3] = qHTS assay for small molecule activators of the heat shock response signaling pathway (AID 743210; active = well fitted activation curve with a large enough effect in the signal ratio in the repeat runs, with a control signal flat, not every such curve was filed as active; the % refers to the signal ratio; also: series mostly up to about 63 µM)
Outline: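 HSE-bla HeLa cells (beta-lactamase reporter under heat shock response elements) were exposed to compounds for 5 h at 37 C, then loaded with LiveBLAzer B/G FRET substrate for 2.5 h at room temperature before fluorescence reading.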

[4] = qHTS assay to identify small molecule agonists of the peroxisome proliferator-activated receptor delta (PPARd) signaling pathway - cell viability counter screen (AID 743211); also: nearly all actives have a fitted effect of over 55% in size; also: potency is read from the fitted curve at half-maximal effect
Outline: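 Read-out: CellTiter-Glo luminescence, 30 min RT, measured in the same wells as the beta-lactamase reporter. Cells: GeneBLAzer PPAR delta UAS-bla HEK293H, 3000 cells/well, compound exposure 17 h at 37C.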

[5] = qHTS assay to identify small molecule agonists of the farnesoid-X-receptor (FXR) signaling pathway - cell viability counter screen (AID 743218); also: nearly all actives have a fitted effect of over 45% in size; also: potency is read from the fitted curve at half-maximal effect
Outline: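 Parallel cytotoxicity test: compound-treated (16 h, 37 C) HEK 293T FXR-bla reporter cells were lysed with CellTiter-Glo and luminescence recorded.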

[6] = target: Bile acid receptor (Homo sapiens) (UniProt Q96RI1); test: qHTS assay to identify small molecule agonists of the farnesoid-X-receptor (FXR) signaling pathway (AID 743220; active = well fitted activation curve with a large enough effect in the signal ratio in the repeat runs, not every such curve was filed as active; the % refers to the signal ratio)
Chain of Bile acid receptor (Homo sapiens) (Q96RI1 whole entry, looked up): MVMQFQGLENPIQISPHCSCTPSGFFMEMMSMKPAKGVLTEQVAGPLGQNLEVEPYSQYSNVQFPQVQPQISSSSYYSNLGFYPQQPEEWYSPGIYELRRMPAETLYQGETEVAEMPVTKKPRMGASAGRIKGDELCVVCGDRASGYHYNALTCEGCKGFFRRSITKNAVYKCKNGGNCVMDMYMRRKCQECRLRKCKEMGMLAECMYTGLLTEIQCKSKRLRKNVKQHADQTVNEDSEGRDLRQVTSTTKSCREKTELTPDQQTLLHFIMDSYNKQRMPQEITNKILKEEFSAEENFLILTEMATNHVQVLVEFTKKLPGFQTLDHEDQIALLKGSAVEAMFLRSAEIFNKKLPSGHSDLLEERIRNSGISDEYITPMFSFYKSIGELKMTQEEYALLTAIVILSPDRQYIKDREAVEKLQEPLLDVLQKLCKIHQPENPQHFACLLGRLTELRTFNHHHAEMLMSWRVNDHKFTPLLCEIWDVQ
Outline: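 Beta-lactamase reporter under UAS control in GeneBLAzer FXR HEK 293T cells (5000/well) measured with LiveBLAzer FRET substrate after 2 h at room temperature. Compound exposure lasted 16 h at 37C.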

[7] = qHTS assay to identify small molecule antagonists of the farnesoid-X-receptor (FXR) signaling pathway - cell viability counter screen (AID 743221; active = well fitted cell-killing curve with a large enough effect in the repeat runs, not every such curve was filed as active; also: nearly all actives have a fitted effect of over 50% in size; also: potency is read from the fitted curve at half-maximal effect)
Outline: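 HEK 293T FXR-bla cells, 5 h pre-incubation; compound + CDCA 50 uM final, 16 h, 37 C; beta-lactamase FRET read first, then CellTiter-Glo luminescence, 30 min RT.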

[8] = qHTS assay to identify small molecule antagonists of the peroxisome proliferator-activated receptor gamma (PPARg) signaling pathway - cell viability counter screen (AID 743194); also: nearly all actives have a fitted effect of over 55% in size; also: potency is read from the fitted curve at half-maximal effect
Outline: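 PPARg-UAS-bla HEK293H cells were plated, rested 5 h at 37 C, then treated with compounds plus rosiglitazone (50 nM final) for 17 h at 37 C; viability was then read by CellTiter-Glo luminescence after 30 min at room temperature.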

[9] = qHTS assay for small molecule agonists of the antioxidant response element (ARE) signaling pathway (AID 743202; active = well fitted activation curve with a large enough effect in the signal ratio in the repeat runs, not every such curve was filed as active; the % refers to the signal ratio)
Outline: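 Read-out: LiveBLAzer B/G FRET substrate fluorescence after 2 h at room temperature, following 16 h compound treatment at 37 C of HepG2 cells carrying an ARE-driven beta-lactamase reporter.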

[10] = qHTS assay for small molecule agonists of the antioxidant response element (ARE) signaling pathway - cell viability counter screen (AID 743203; calls by dose curve; also: nearly all actives have a fitted effect of over 55% in size; also: potency is read from the fitted curve at half-maximal effect)
Outline: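 Following 16 hrs of compound treatment at 37C, HepG2 cells with an ARE-controlled beta-lactamase gene were lysed with CellTiter-Glo. Luminescence was read after 30 min at room temperature.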

[11] = qHTS assay for small molecule activators of the heat shock response signaling pathway - cell viability counter screen (AID 743209); also: nearly all actives have a fitted effect of over 50% in size; also: potency is read from the fitted curve at half-maximal effect
Outline: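 Readout: CellTiter-Glo luminescence, 30 min at room temperature. System: HSE-bla HeLa cells, 1500/well, plated overnight. Treatment: compounds in DMSO, 5 h at 37 C.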

[12] = qHTS assay to identify small molecule antagonists of the peroxisome proliferator-activated receptor delta (PPARd) signaling pathway - cell viability counter screen (AID 743213); also: nearly all actives have a fitted effect of over 50% in size; also: potency is read from the fitted curve at half-maximal effect
Outline: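 In this counter screen, HEK293H cells carrying a UAS-beta-lactamase reporter are co-treated with test compounds and 300 nM L165041 (final) for 17 h at 37 C; cell viability is quantified by CellTiter-Glo luminescence.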

[13] = target: Vitamin D3 receptor (Homo sapiens) (UniProt P11473); test: qHTS assay to identify small molecule agonists of the vitamin D receptor (VDR) signaling pathway (AID 743222; calls by dose curve)
Chain of Vitamin D3 receptor (Homo sapiens) (P11473 whole entry, looked up): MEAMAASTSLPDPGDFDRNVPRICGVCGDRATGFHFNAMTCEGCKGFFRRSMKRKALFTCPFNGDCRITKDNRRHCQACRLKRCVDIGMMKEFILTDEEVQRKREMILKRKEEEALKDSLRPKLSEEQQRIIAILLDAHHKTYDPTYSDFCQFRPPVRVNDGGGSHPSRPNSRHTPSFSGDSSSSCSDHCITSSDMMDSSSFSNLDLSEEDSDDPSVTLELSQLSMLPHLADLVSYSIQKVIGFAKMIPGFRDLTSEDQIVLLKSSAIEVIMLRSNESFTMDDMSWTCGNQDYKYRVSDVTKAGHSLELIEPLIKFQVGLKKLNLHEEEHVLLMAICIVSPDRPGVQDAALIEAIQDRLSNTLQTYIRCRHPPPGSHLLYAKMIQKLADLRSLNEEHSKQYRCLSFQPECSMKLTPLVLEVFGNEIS
Outline: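 In VDR-bla cells, compound-induced beta-lactamase expression is quantified by FRET substrate fluorescence. Treatment lasts 16 h at 37C; substrate develops 2 h at room temperature.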

[14] = target: Vitamin D3 receptor (Homo sapiens) (UniProt P11473); test: qHTS assay to identify small molecule antagonists of the vitamin D receptor (VDR) signaling pathway (AID 743223; active = well fitted inhibition curve with a large enough effect in the signal ratio in the repeat runs, not every such curve was filed as active; the % refers to the signal ratio; also: potency is read from the fitted curve at half-maximal effect)
Outline: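 Beta-lactamase reporter read-out: FRET substrate fluorescence after 2 h at room temperature, following 16 h exposure of VDR-bla cells to test compound plus 3 nM (final) 1alpha,25-dihydroxyvitamin D3 agonist at 37C.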

[15] = qHTS assay to identify small molecule agonists of the vitamin D receptor (VDR) signaling pathway - cell viability counter screen (AID 743224); also: nearly all actives have a fitted effect of over 50% in size; also: potency is read from the fitted curve at half-maximal effect
Outline: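 Plated VDR-bla cells (4 h, 37C) received compound, incubated 16 h, then LiveBLAzer substrate 2 h RT; CellTiter-Glo added afterwards, luminescence read at 30 min.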

[16] = target: Peroxisome proliferator-activated receptor delta (Homo sapiens) (UniProt Q03181); test: qHTS assay to identify small molecule agonists of the peroxisome proliferator-activated receptor delta (PPARd) signaling pathway (AID 743212; calls by dose curve)
Chain of Peroxisome proliferator-activated receptor delta (Homo sapiens) (Q03181 whole entry, looked up): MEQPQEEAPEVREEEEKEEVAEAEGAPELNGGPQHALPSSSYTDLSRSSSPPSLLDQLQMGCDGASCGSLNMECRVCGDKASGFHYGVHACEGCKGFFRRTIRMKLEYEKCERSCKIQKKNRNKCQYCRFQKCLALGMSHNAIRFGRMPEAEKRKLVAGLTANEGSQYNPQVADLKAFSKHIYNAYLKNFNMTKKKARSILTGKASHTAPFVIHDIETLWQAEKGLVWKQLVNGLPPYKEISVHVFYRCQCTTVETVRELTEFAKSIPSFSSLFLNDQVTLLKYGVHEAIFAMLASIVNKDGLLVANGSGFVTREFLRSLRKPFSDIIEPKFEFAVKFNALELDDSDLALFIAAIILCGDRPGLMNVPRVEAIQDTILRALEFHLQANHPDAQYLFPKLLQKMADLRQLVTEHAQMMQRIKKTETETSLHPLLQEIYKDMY
Outline: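 GeneBLAzer PPARd UAS-bla HEK293H cells (beta-lactamase reporter under UAS control), plated and rested 5 h at 37 C, then exposed to compounds in DMSO at 37 C; LiveBLAzer B/G FRET substrate added, 2 h room temperature, fluorescence read.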

[17] = target: Peroxisome proliferator-activated receptor delta (Homo sapiens) (UniProt Q03181); test: qHTS assay to identify small molecule antagonists of the peroxisome proliferator-activated receptor delta (PPARd) signaling pathway (AID 743215; active = well fitted inhibition curve with a large enough effect in the signal ratio in the repeat runs, not every such curve was filed as active; the % refers to the signal ratio;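 also: cells stimulated with agonist L165041 at 300 nM final during compound exposure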; also: potency is read from the fitted curve at half-maximal effect)
Outline: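 HEK293H UAS-bla, PPARd; agonist L165041 300 nM final with cpd in DMSO; 37 C 17 h; FRET substrate, RT 2 h; fluorescence intensity.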

[18] = target: Bile acid receptor (Homo sapiens) (UniProt Q96RI1); test: qHTS assay to identify small molecule antagonists of the farnesoid-X-receptor (FXR) signaling pathway (AID 743217; active = well fitted inhibition curve with a large enough effect in the signal ratio in the repeat runs, not every such curve was filed as active; the % refers to the signal ratio)
Outline: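 GeneBLAzer FXR-UAS-bla HEK 293T, CDCA-stimulated (50 uM final). Compound treatment 16 h, 37 °C. Detection: beta-lactamase cleavage of B/G FRET substrate, fluorescence.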

SMILES: NC(=O)n1c(O)c(C(=O)c2cccs2)c2cc(Cl)ccc21
- Potency [1]: 23.7 µM (active)
- Potency [2]: inactive
- outcome [3]: inactive
- Potency [4]: inactive
- Potency [5]: inactive
- outcome [6]: inactive
- Potency [7]: inactive

SMILES: CC(=O)CC(c1ccccc1)c1c(O)c2ccccc2oc1=O (stereo unspecified)
- Potency [2]: inactive
- Potency [8]: inactive
- Potency [9]: inactive
- Potency [10]: inactive
- Potency [11]: inactive
- Potency [4]: inactive
- Potency [12]: inactive
- Potency [5]: inactive
- Potency [7]: inactive
- Potency [13]: inactive
- Potency [14]: inactive
- Potency [15]: inactive

SMILES: COc1ccc(C(Cl)=C(c2ccc(OC)cc2)c2ccc(OC)cc2)cc1
- Potency [1]: inactive
- Potency [2]: inactive
- Potency [8]: inactive
- Potency [10]: inactive
- Potency [11]: inactive
- outcome [3]: inactive
- Potency [4]: inactive
- Potency [16]: inactive
- Potency [12]: inactive
- Potency [17]: inactive
- Potency [5]: inactive
- Potency [7]: inactive
- Potency [13]: inactive
- Potency [14]: inactive
- Potency [15]: inactive

SMILES: CCCCCCCCCCCC[N+](C)(C)Cc1ccccc1
- Potency [1]: inactive
- Potency [2]: 59.2 µM (active)
- Potency [8]: 17 µM (active) and 15 µM (active) and 26.6 µM (active)
- Potency [10]: 26.8 µM (active) and 29.7 µM (active)
- Potency [11]: 34 µM (active) and 18.9 µM (active) and 16.8 µM (active)
- Potency [4]: 27 µM (active) and 18.9 µM (active) and 23.7 µM (active)
- Potency [12]: 19.1 µM (active) and 18.9 µM (active) and 15 µM (active)
- Potency [17]: 26.6 µM (active)
- Potency [5]: 17 µM (active) and 21.2 µM (active)
- Potency [7]: 53.9 µM (active) and 59.7 µM (active) and 29.8 µM (active)
- Potency [13]: inactive
- Potency [14]: 42.8 µM (active) and 53.2 µM (active)
- Potency [15]: 27 µM (active) and 29.9 µM (active) and 13.3 µM (active)

SMILES: CCOC(N)=O
- Potency [2]: inactive
- Potency [8]: inactive
- Potency [9]: inactive
- Potency [10]: inactive
- Potency [11]: inactive
- outcome [3]: inactive
- Potency [4]: inactive
- Potency [16]: inactive
- Potency [12]: inactive
- Potency [17]: inactive
- Potency [5]: inactive
- Potency [7]: inactive
- Potency [15]: inactive

SMILES: COc1ccc(OC(F)(F)F)cc1CN[C@H]1CCCN[C@H]1c1ccccc1
- Potency [1]: inactive
- Potency [2]: 54.5 µM (active)
- Potency [8]: inactive
- Potency [10]: 27.3 µM (active)
- Potency [11]: inactive
- outcome [3]: inactive
- Potency [4]: 43.6 µM (active)
- Potency [12]: 43.6 µM (active)
- Potency [5]: 43.6 µM (active)
- Potency [13]: inactive
- Potency [15]: 54.9 µM (active)

SMILES: Oc1ccccc1
- Potency [1]: inactive
- Potency [2]: inactive
- Potency [8]: inactive
- Potency [9]: inactive
- Potency [10]: inactive
- Potency [11]: inactive
- Potency [4]: inactive
- Potency [12]: inactive
- Potency [18]: inactive
- Potency [5]: inactive
- outcome [6]: inactive
- Potency [7]: inactive
- Potency [15]: inactive

SMILES: CC(=O)Nc1c(I)c(NC(C)=O)c(I)c(C(=O)O)c1I
- Potency [2]: inactive
- Potency [8]: inactive
- Potency [9]: inactive
- Potency [10]: inactive
- Potency [11]: inactive
- Potency [4]: inactive
- Potency [12]: inactive
- Potency [5]: inactive
- Potency [7]: inactive

SMILES: CCN(Cc1c(F)cccc1Cl)c1c([N+](=O)[O-])cc(C(F)(F)F)cc1[N+](=O)[O-]
- Potency [1]: inactive
- Potency [2]: inactive
- Potency [8]: inactive
- Potency [9]: inactive
- Potency [10]: inactive
- Potency [11]: inactive
- Potency [4]: 17.4 µM (active)
- Potency [16]: inactive
- Potency [12]: 17.4 µM (active)
- Potency [5]: 19.5 µM (active)
- outcome [6]: inactive
- Potency [7]: 21.9 µM (active)
- Potency [14]: inactive
- Potency [15]: inactive

SMILES: COc1cccc(O)c1O
- Potency [1]: 31.8 µM (active)
- Potency [8]: inactive
- Potency [10]: inactive
- Potency [4]: inactive
- Potency [16]: inactive
- Potency [12]: inactive
- Potency [17]: inactive
- Potency [5]: inactive
- Potency [7]: inactive
- Potency [14]: inactive
- Potency [15]: 57.1 µM (active)

SMILES: CC(C)NCC(O)c1ccc(O)c(O)c1 (stereo unspecified)
- Potency [1]: inactive
- Potency [2]: inactive
- Potency [8]: inactive
- Potency [9]: inactive
- Potency [10]: inactive
- Potency [11]: inactive
- Potency [4]: inactive
- Potency [12]: inactive
- Potency [5]: inactive
- Potency [7]: inactive
- Potency [13]: inactive
- Potency [14]: inactive
- Potency [15]: inactive

SMILES: CCc1nc(N)nc(N)c1-c1ccc(Cl)cc1
- Potency [1]: inactive
- Potency [2]: inactive
- Potency [8]: inactive
- Potency [10]: 5.31 µM (active)
- Potency [11]: inactive
- outcome [3]: inactive
- Potency [16]: inactive
- Potency [12]: inactive
- Potency [17]: inactive
- Potency [18]: inactive
- outcome [6]: inactive
- Potency [7]: 24.9 µM (active)
- Potency [13]: inactive
- Potency [14]: inactive
- Potency [15]: 17.4 µM (active)

Reference: PubChem BioAssay (Tox21)
